Source: PubChem
ELG1 DNA repair: blocks ELG1-dependent DNA repair in HEK293T cells. HEK293T ELG1-luciferase reporter, luminescence, 16 h; DNA damage induced by 5-fluorouridine. Potency, µM (top dose mostly 46.1 µM), for the others: top-dose activity change, negative = inhibition, hits mostly inhibitors. 2.3% of 330,000 active. AID 504467; note: % is set by controls: 0 for no effect and ±100 for the full control effect; nearly all actives have a fitted effect of over 55% in size
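5-Fluorouridine DNA damage + compound/DMSO, 2,000 cells/well, 16 h, 37 °C/5% CO2. ONE-Glo, 30 min RT, luminescence. Readout = decrease in reporter signal.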
FLuc modulator: counter-screen for miR-21 project: firefly luciferase inhibitors or activators. purified FLuc, Km substrates, luminescence inhibition. Potency, µM (series often up to 57.5 µM), for the others: top-dose activity change, negative = inhibition, usual class: inhibitors. 6.9% of 360,000 active. AID 588342;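 note: plate controls were vehicle for no effect and reference inhibitor for full effect; nearly all actives have a fitted effect of over 55% in size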
Target sequence (P08659 whole entry, looked up): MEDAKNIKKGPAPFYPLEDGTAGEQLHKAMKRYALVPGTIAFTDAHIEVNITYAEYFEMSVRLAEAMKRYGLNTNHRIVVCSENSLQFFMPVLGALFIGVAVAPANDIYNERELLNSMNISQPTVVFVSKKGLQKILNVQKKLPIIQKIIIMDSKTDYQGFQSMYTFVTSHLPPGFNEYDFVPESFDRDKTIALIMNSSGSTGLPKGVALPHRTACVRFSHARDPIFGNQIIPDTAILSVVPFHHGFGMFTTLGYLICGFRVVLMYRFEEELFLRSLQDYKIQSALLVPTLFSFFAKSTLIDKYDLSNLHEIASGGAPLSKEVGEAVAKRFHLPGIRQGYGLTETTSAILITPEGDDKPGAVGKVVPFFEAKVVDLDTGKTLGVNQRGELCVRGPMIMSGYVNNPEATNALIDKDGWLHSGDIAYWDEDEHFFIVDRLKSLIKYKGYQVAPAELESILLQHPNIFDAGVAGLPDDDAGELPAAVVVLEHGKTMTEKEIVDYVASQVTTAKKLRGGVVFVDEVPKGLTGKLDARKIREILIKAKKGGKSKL
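Purified P. pyralis luciferase, 10 nM final, with Km-level 10 uM D-luciferin and 10 uM ATP in 50 mM Tris acetate pH 7.5, 10 mM Mg acetate, 0.01% Tween-20, 0.05% BSA; 6-point qHTS titration about 60 µM downward; luminescence read.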
Rab9 promoter act: Rab9 promoter activation. 2.8% of 320,000 active. Huh7 Rab9 promoter-luciferase reporter, luminescence, 24 h. AID 485297. Potency, µM (doses to about 9.22 µM), without a hit: top-dose activation, negative = inhibition, most hits filed as activators; note: % of control where 0% means no effect; nearly all actives have a fitted effect of over 60% in size
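Luminescence read-out: Huh7 cells stably expressing Rab9-luciferase, treated 24 h with compound at 37 °C, then lysed with luciferase reagent for 10 min at ambient before reading.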
SMN2 splice up: SMN2 splice variant enhancement; 2.8% of 210,000 active; Potency, µM (series often up to 46.1 µM), for the others: at the top dose activity change, positive = activation, usual class: activators; HEK293 SMN2-luciferase splicing reporter, luminescence, 30-36 h; note: % of control where 0% means no effect; nearly all actives have a fitted effect of over 55% in size
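HEK293 cells carry an SMN2 minigene-luciferase reporter in which exon 7 inclusion puts luciferase in frame. Cells were seeded at 2000 cells/well, attached for 10-12 hours, then exposed to compounds for 30-36 hours at 37C before ONE-Glo luminescence.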
NPC1 prom act: NPC1 promoter activation. Potency, µM (doses to about 9.22 µM), for inactives: at the highest dose activation, hits mostly activators. AID 485313. 2.4% of 320,000 active. Huh7 NPC1 promoter luciferase reporter, 24 h; note: % of control where 0% means no effect; nearly all actives have a fitted effect of over 60% in size
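Compounds in DMSO were transferred onto Huh7 NPC1-luciferase reporter cells pre-incubated 2 h; after 24 h at 37 °C, Amplite reagent was dispensed and luminescence recorded 10 min later.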
ELG1 genotoxic: inducers of genotoxicity in HEK293T ELG1-luciferase cells | HEK293T ELG1-luciferase reporter, luminescence, 16 h | Potency, µM (highest dose often 46 µM), for inactives: at the highest dose activity change, positive = activation, usual class: activators | 1.3% of 330,000 active | AID 504466; note: % of control where 0% means no effect; nearly all actives have a fitted effect of over 60% in size
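Quantitative HTS format in 1536-well plates. HEK293T ELG1-luciferase reporter cells receive test compound and are incubated 16 hr at 37 °C, 5% CO2; ONE-Glo added, 30 min room temperature, then luminescence read.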
Numbers without * were called inactive; ? = inconclusive; nt = not tested or not shown. Rows were chosen to be rich in hits. Some 9.4% of all compounds tested hit in one or more screens of this group. Calls come from the whole dose curve; as a rule, active = well fitted curve in the direction sought with a large enough effect; inconclusive = small, poorly fitted or top-dose-only effect, or another doubt; inactive = no such curve, though single readings can be large; an effect the other way counts as inactive or inconclusive. Potency is the fitted concentration of half-maximal effect.

SMILES	ELG1 DNA repair	FLuc modulator	Rab9 promoter act	SMN2 splice up	NPC1 prom act	ELG1 genotoxic
CC(=O)c1cccc(NC(=O)CCC2CCCC2)c1	?	?	25.5%	?	28.0%	2.6%
O=c1[nH]c2cc3c(cc2cc1CN(Cc1ccccc1)Cc1nnnn1Cc1ccco1)OCCO3	?	?	3.1%	-13.8%	-0.4%	-0.8%
Cc1ccc(Cn2nnc3c(=O)[nH]c(C4CCN(C(=O)c5cccs5)CC4)nc32)cc1	9.2µM*	7.2%	-0.4%	11.4%	0.9%	3.1%
Cc1ccc(-c2nc(N3CCCC(C)C3)c3ccccc3n2)cc1 (centres undefined)	nt	6.0%	nt	-2.4%	nt	nt
CCc1ccc(/C(C)=N/Nc2cc(Cl)nc(C)n2)cc1	-14.7%	?	-2.7%	-14.2%	1.5%	-8.4%
COC(=O)c1scc(-c2ccc(C)cc2)c1S(=O)(=O)N1CCN(c2ccccc2F)CC1	nt	-14.3%	nt	nt	nt	nt
NC(=O)c1ccccc1NC(=O)Nc1ccc(F)c(Cl)c1	5.0%	9.53µM*	0.1%	17.5%	-2.3%	5.2%
COc1ccc(NC(=O)c2ccco2)cc1NC(=O)c1ccco1	2.3%	-2.9%	0.3%	-13.6%	7.4%	-0.8%
Cc1ccccc1-n1nc(C(=O)c2cccs2)cc(-c2nc3ccccc3[nH]2)c1=N	13µM*	1.8%	-3.8%	-28.5%	0.3%	-10.8%
CCOCCCNC(=O)C(c1ccc(Cl)cc1)N(Cc1ccc2c(c1)OCO2)C(=O)c1ccccc1O (centres undefined)	nt	?	nt	6.0%	nt	nt
Cc1cc(C)n(C(=O)CNC(=O)c2ccc(Cl)cc2Cl)n1	-3.0%	6.75µM*	0.6%	nt	2.1%	2.3%
Cc1nn(C(=O)c2cccs2)c(N)c1-c1ccccc1	?	4.26µM*	?	?	?	?
Clc1cccc(N2CCN(CCNc3nc4ccccc4n4cnnc34)CC2)c1	20.6µM*	4.6%	-6.2%	-44.1%	0.5%	-11.4%
Cc1ccc2c(C)c(C(=O)N(Cc3ccc(N(C)C)cc3)Cc3ccco3)oc2c1C	nt	2.7%	nt	-12.9%	nt	nt
COCCCNC(=S)N/N=C/c1ccccc1O	?	12µM*	?	nt	?	2.2%
COc1ccc(-c2nnc(SCC(=O)N3CCOCC3)o2)cc1	?	21.3µM*	4.47µM*	14.1µM*	?	20.6µM*
COc1ccc(NC(=O)c2ccccc2C)c(OC)c1	?	-15.7%	8.7%	-6.4%	20.7%	0.3%
COc1cc(C2C(C(=O)Nc3ccc(C)cc3C)=C(C)Nc3nc4ccccc4n32)cc(OC)c1OC (centres undefined)	nt	-0.1%	nt	9.3%	nt	nt
CCc1nn(Cc2c(C)cc(C)cc2C)c(=O)c2cc3cc(C)ccc3n12	nt	1.0%	nt	3.5%	nt	nt
Cc1nc(NC(=O)c2ccccc2O)sc1C	?	5.36µM*	3.16µM*	nt	3.98µM*	5.8µM*
CC(=O)OCCCN1C(=O)c2cccc3cc(Br)cc(c23)C1=O	-3.4%	4.4%	-1.0%	nt	-4.2%	2.4%
CCc1nn2c(=O)c(S(=O)(=O)Nc3ccc(C)c(C)c3)c(C)nc2s1	nt	-5.7%	nt	-13.5%	nt	nt
COc1ccc(N2CCN(C(=O)CCS(=O)(=O)c3ccc4c(c3)NC(=O)C(C)S4)CC2)cc1 (centres undefined)	-10.0%	-2.3%	-6.0%	nt	0.6%	-4.9%
O=C(Cc1ccccn1)c1ccc(Cl)cc1	?	12µM*	2.82µM*	nt	?	?
O=C(N/N=C/c1ccco1)c1cc(-c2cccc3ccccc23)n[nH]1	?	16.9µM*	-2.6%	-15.1%	22.5%	8.9%
SMILES	ELG1 DNA repair	FLuc modulator	Rab9 promoter act	SMN2 splice up	NPC1 prom act	ELG1 genotoxic
Cc1ccc2c(c1)c1c(n2C)C(C(N)=O)CCC1 (centres undefined)	11.9%	0.2%	-2.3%	-1.9%	-1.4%	2.9%
O=C(O)c1cccc(CSc2nnc(COc3ccccc3)o2)c1	25.6%	?	-0.7%	?	-3.6%	-1.5%
COc1ccc(/C=C(\C#N)C(=O)Nc2cccc(C)n2)cc1	?	0.953µM*	4.8%	nt	0.5%	2.1%
COc1ccc(NC(=O)CC(C)C)c([N+](=O)[O-])c1	7.9%	2.4%	4.9%	-0.5%	-0.6%	2.5%
O=C(O)Cc1ccc(NC(=O)Nc2ccc3c(c2)OCO3)cc1	?	9.53µM*	?	nt	26.4%	?
Cc1ccc2oc(C(=O)Nc3ccc(S(=O)(=O)Nc4nccc(C)n4)cc3)cc(=O)c2c1	nt	-16.4%	nt	2.3%	nt	nt
Cc1ccc2nc(-c3ccc(N4CCOCC4)cc3)c(Nc3ccccc3C)n2c1	nt	1.9µM*	nt	?	nt	nt
COc1ccc(NC(=O)c2sc3nc(C)nc(N4CCN(c5ccccn5)CC4)c3c2C)cc1Cl	3.26µM*	0.4%	0.3%	nt	-15.6%	-8.3%
COc1cccc2cc(-c3nc(-c4ccccc4F)no3)c(=O)oc12	nt	0.169µM*	nt	nt	nt	nt
O=[N+]([O-])c1nn(-c2ccc3c(c2)OCCO3)n(O)c1=Nc1ccc(Cl)cc1	?	?	-7.6%	-60.1%	-5.1%	1.1%
COc1cc(NC(=O)CCn2nc(C)c(S(=O)(=O)N3CCCCC3)c2C)cc(OC)c1OC	nt	-0.9%	nt	nt	nt	nt
O=C(/C=C/c1ccc(O)cc1)c1ccc(NC2=C(N3CCCCC3)C(=O)c3ccccc3C2=O)cc1	2.1%	7.57µM*	-29.2%	-98.8%	-34.9%	-5.7%
COc1ccc(C(=O)CC(=O)c2ccccc2O)cc1	?	12µM*	25.4%	nt	?	?
